These results are taken from PubChem BioAssay (NCATS).

One assay concerns MCC-13. Description: qHTS assay to identify novel small-molecules to repurpose for Merkel cell carcinoma treatment (AID 1296009). Also: nearly all actives have a fitted effect of over 60% in size. Also: potency is read from the fitted curve at half-maximal effect. The note with it: MCC and control cell lines, CellTiter-Glo viability, 72 h; series mostly up to 46 µM. The gist of the method: (§1)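 After compound transfer in DMSO, plates were kept 72 hr at 37 degree celsius. Luminescent ATP signal from CellTiter-Glo served as viability measure, normalized against DMSO and no-cell controls.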
For orientation: Quantitative high-throughput screening tests each substance at several concentrations.

In another assay the test system is MKL-1. Described as above. The note with it: MCC and control cell lines, CellTiter-Glo viability, 72 h; series mostly up to 46 µM. Summed up:
as §1

In another assay the test system is MKL-2. The description is as above. The following applies: MCC and control cell lines, CellTiter-Glo viability, 72 h; series mostly up to 46 µM. Summed up: as §1
In general terms: Cellular ATP, detected with luciferase, serves as a proxy for viable cell number.

In another assay the test system is NIH3T3. The description is as above. The following applies: MCC and control cell lines, CellTiter-Glo viability, 72 h; at 44.8 µM (top of the series) unless noted. The gist of the method: as §1
The next assay relates to UISO. The assay is described as above. The following applies: MCC and control cell lines, CellTiter-Glo viability, 72 h; series mostly up to 46 µM. The gist of the method: as §1
The next assay relates to WaGa. The assay is described as above. The note with it: MCC and control cell lines, CellTiter-Glo viability, 72 h; series mostly up to 46 µM. The gist of the method: as §1
In a further assay the test system is C33A. Description: Primary qHTS to identify gynecologic anti-cancer compounds using libraries of approved drugs and bioactive compounds (AID 1345084). Also: nearly all actives have a fitted effect of over 55% in size. The note with it: Gynecologic cancer cell panel viability, ATPlite luminescence, 48 h; series mostly up to 57.5 µM. Summed up:
(§2)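 Cells, 1,000 per well, plated 16 h, then exposed 48 h at 37 C to compounds. Viability by ATPlite luminescence after 15 min at room temperature.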

In another assay the test system is CAOV3. The assay is described as above. The following applies: Gynecologic cancer cell panel viability, ATPlite luminescence, 48 h; series mostly up to 57.5 µM. Summed up:
as §2

A further assay relates to CASKI. The assay is described as above. The note with it: Gynecologic cancer cell panel viability, ATPlite luminescence, 48 h; series mostly up to 57.5 µM. The gist of the method: as §2
Another assay concerns Es-2. The description is as above. The note with it: Gynecologic cancer cell panel viability, ATPlite luminescence, 48 h; series mostly up to 57.5 µM. Summed up:
as §2

The next assay relates to HeLa. The assay is described as above. The note with it: Gynecologic cancer cell panel viability, ATPlite luminescence, 48 h; series mostly up to 57.5 µM. Summed up:
as §2

The subject of a further assay is Hek293T. The assay is described as above. The following applies: Gynecologic cancer cell panel viability, ATPlite luminescence, 48 h, control line for the selectivity index; series mostly up to 57.5 µM. The gist of the method: as §2
A further assay deals with JEG-3. The assay is described as above. The note with it: Gynecologic cancer cell panel viability, ATPlite luminescence, 48 h; series mostly up to 57.5 µM. Summed up: as §2
The test system of the next assay is OV90. Described as above. The following applies: Gynecologic cancer cell panel viability, ATPlite luminescence, 48 h; series mostly up to 57.5 µM. The gist of the method:
as §2

The test system of another assay is PA-1. Described as above. The note with it: Gynecologic cancer cell panel viability, ATPlite luminescence, 48 h; series mostly up to 57.5 µM. The gist of the method:
as §2

In a further assay the test system is SKOV3. Described as above. The following applies: Gynecologic cancer cell panel viability, ATPlite luminescence, 48 h; series mostly up to 57.5 µM. The gist of the method:
as §2

Another assay has as its system Tov-21-G. The description is as above. The following applies: Gynecologic cancer cell panel viability, ATPlite luminescence, 48 h; series mostly up to 57.5 µM. Summed up: as §2
The subject of another assay is Tov112D. The description is as above. The note with it: Gynecologic cancer cell panel viability, ATPlite luminescence, 48 h; series mostly up to 57.5 µM. Summed up: as §2
A short description of assay [1]: Drug repurposing screens with cells derived from glioblastoma tumor samples (AID 1345199). Also: nearly all actives have a fitted effect of over 40% in size. The following applies: GBM patient neurospheres viability, ATP luminescence, 48 h. Summed up:
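Four patient lines of CD133+ GBM neurospheres were screened at several concentrations; hits were retested in those lines plus three slower-growing GBM lines, using 48-hour treatment and ATP-based viability.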

In another assay the test system is MCC-26. Description: qHTS assay to identify novel small-molecules to repurpose for Merkel cell carcinoma treatment (AID 1296009). Also: nearly all actives have a fitted effect of over 60% in size. Also: potency is read from the fitted curve at half-maximal effect. The note with it: MCC and control cell lines, CellTiter-Glo viability, 72 h; series mostly up to 46 µM. The gist of the method:
as §1

The mark [2] stands for this setting: at 45.9 µM (top of the series), tumour line B.
Where [3] appears, read: at 45.9 µM (top of the series), tumour line D.
The mark [4] stands for this setting: at 46 µM (top of the series), tumour line A.
[5] abbreviates: at 46.1 µM (top of the series), tumour line C.

“And” between values parts separate entries of the source, which are not always exact repeats. Identical values can stand only once. Records with an inconclusive call do not appear. A structure can be active in one record and inactive in another. Unmarked numbers belong to inactive results. The source made the active and inactive calls. Calls follow the shape of the dose curve; as a rule, active = well fitted curve in the direction sought with a large enough effect; inconclusive = small, poorly fitted or top-dose-only effect, or another doubt; inactive = no such curve, though single readings can be large; an effect the other way counts as inactive or inconclusive.
% is scaled to controls: 0 for no effect and ±100 for the full control effect.

With `Cn1cc[nH]c1=S`, the Potency result with MCC-13, in the assay with MKL-1, with MKL-2, with UISO, with WaGa and with C33A was “inactive” in each case. Moreover, the Potency result in the assay with CAOV3, in the assay on CASKI, in the assay with Es-2, in the assay with HeLa, with Hek293T and with JEG-3 was “inactive” throughout. The Potency result with OV90, in the assay with PA-1, in the assay on SKOV3, in the assay on Tov-21-G and in the assay with Tov112D was “inactive” each time. For the same compound, the result with NIH3T3 was inactive. The activity, negative = cell killing in assay [1] (at 20 µM (top of the series), tumour line C) is 3.07%; in assay [1] (at 21.2 µM (top of the series), tumour line B) it was -12.9%; in [1] (at 21.2 µM (top of the series), tumour line D), -12.3%; in [1] (at 21.3 µM (top of the series), tumour line A), -28.7%.

Turning to `O=C1O[C@H]([C@@H](O)CO)C(O)=C1O`, the Potency entry in the assay with MCC-13, with MKL-1, with MKL-2, with UISO, with WaGa and in the assay with C33A was “inactive” each time. Also, the Potency entry with CAOV3, in the assay on CASKI, in the assay on Es-2, with HeLa, with Hek293T and in the assay with JEG-3 was “inactive” in each case. The Potency entry in the assay on OV90, in the assay on PA-1, with SKOV3, in the assay with Tov-21-G and with Tov112D was “inactive” each time. Also, the call in the assay on NIH3T3 was inactive. The activity, negative = cell killing in assay [1] (setting [2]) was -10.4% and -5.65%; in assay [1] (setting [3]), -12.1% and -20.9%; in [1] (setting [4]), -0.597%; in assay [1] (setting [5]), -3.99% and -11%.

On to `CN1CCN(C2Cc3ccccc3Sc3ccc(Cl)cc32)CC1` (stereo not drawn), for which the Potency result in the assay with MCC-13, with MCC-26, in the assay with C33A, with CASKI, in the assay on Es-2 and with HeLa was “inactive” in each case. The Potency entry in the assay on Hek293T, in the assay with JEG-3, in the assay on PA-1, in the assay on Tov-21-G and in the assay on Tov112D was “inactive” in each case. Also, the Potency is 26.6 µM (active) with MKL-1, 26.6 µM (active) in the assay on MKL-2, 23.7 µM (active) in the assay on UISO and 23.7 µM (active) in the assay with WaGa.

For the compound `CN1CCCCC1CCN1c2ccccc2Sc2ccc(S(C)=O)cc21` (stereo not drawn), the Potency result in the assay with MCC-13, with MCC-26, with MKL-1, in the assay with MKL-2, with UISO and with C33A was “inactive” in each case. For the same compound, the Potency entry in the assay with CAOV3, in the assay with CASKI, in the assay with Es-2, in the assay with HeLa, in the assay with Hek293T and in the assay with JEG-3 was “inactive” in each case. Moreover, the Potency entry in the assay on OV90, in the assay with PA-1, with SKOV3, with Tov-21-G and with Tov112D was “inactive” throughout. The activity, negative = cell killing in assay [1] (setting [2]) is -8.07%; in assay [1] (setting [5]), -16.7% and 11.5%.

As for `COc1ccc(S(=O)(=O)Nc2nnc(CC(C)C)s2)cc1`, the Potency result in the assay on MCC-13, in the assay with MCC-26, in the assay on MKL-1, in the assay on MKL-2, with UISO and with WaGa was “inactive” in each case. Besides, the Potency result in the assay with C33A, with CASKI, with Es-2, in the assay with HeLa, in the assay with Hek293T and in the assay with JEG-3 was “inactive” in each case. The Potency result with OV90, with PA-1, in the assay on Tov-21-G and in the assay on Tov112D was “inactive” in each case. The activity, negative = cell killing is -4.51% and -11.1% in [1] (setting [2]); -10.6% and 2.66% in [1] (setting [3]); -18% in assay [1] (setting [4]); -23.9% in assay [1] (setting [5]).
